Eight compounds from PubChem BioAssay (EPA / NIEHS) can be followed below.

Records with an inconclusive call do not appear. Active and inactive are the calls of the source. The calls were made as follows: active = hit-call score of the fitted dose curve at least 0.9, where 1 is the maximum; inconclusive = response in the unintended direction; inactive = score below 0.9.

Sequence of human Adenosine A2a Receptor (AdoRA2a), ADORA2A (gene 135) (P29274 whole entry, looked up): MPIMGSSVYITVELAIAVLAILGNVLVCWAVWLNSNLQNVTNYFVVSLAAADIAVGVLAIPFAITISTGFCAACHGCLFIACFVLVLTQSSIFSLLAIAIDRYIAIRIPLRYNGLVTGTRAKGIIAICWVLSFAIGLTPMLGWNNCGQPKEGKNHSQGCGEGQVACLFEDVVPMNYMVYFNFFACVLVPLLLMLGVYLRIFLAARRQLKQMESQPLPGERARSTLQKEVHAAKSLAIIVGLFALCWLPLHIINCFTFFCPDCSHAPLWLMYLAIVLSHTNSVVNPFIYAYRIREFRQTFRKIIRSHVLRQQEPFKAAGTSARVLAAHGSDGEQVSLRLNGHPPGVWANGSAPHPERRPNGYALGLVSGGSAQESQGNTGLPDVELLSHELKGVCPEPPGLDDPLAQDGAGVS
Sequence of guinea pig Opioid, Kappa 1 Receptor (OpiateK), OPRK1 (gene 100135587) (P41144 whole entry, looked up): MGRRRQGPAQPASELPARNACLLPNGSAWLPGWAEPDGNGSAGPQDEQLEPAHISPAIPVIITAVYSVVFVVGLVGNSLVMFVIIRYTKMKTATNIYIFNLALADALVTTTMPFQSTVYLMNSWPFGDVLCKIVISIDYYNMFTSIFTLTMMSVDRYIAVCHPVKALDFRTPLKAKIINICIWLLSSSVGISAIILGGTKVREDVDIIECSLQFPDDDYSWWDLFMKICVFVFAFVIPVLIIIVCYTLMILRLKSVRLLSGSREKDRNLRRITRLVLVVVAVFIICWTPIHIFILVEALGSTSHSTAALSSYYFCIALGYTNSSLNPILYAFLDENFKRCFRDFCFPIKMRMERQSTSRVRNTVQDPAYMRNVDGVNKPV

The first assay addresses guinea pig Opioid, Kappa 1 Receptor (OpiateK), OPRK1 (gene 100135587) (UniProt P41144). The experiment in a line: NVS_GPCR_gOpiateK: NovaScreen (NVS) G Protein-Coupled Receptor Assay for guinea pig Opioid, Kappa 1 Receptor (OpiateK) (AID 2283252).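 Also: active means reduced radioligand binding relative to DMSO.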 The procedure, abridged: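 Cell-free tissue prep: guinea pig cerebellar membranes, radioligand displacement, 2 h incubation. Readout: filtration plus scintillation counting. Primary single-point 25 uM duplicate; actives retested in concentration series; DMSO negative control.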
Turning to `Cc1cc(O)c(C)c(C)c1O`, the result was inactive.

For the compound `CC/C(=C(\c1ccccc1)c1ccc(OCCN(C)C)cc1)c1ccccc1`, the call was inactive.

Consider `O=S1(=O)CC(Cl)(Cl)C(Cl)(Cl)C1`, for which the outcome was inactive.

On to `CCCCCC1C(=O)CCC1CC(=O)OC` (centres undefined), for which the call was inactive.

Consider `O=C(c1ccc(OCCN2CCCCC2)cc1)c1c(-c2ccc(O)cc2)sc2cc(O)ccc12`, for which the concentration at half-maximal activity (AC50) is 0.508 µM (active).

For `O=C1OC2(c3ccc(O)cc3Oc3cc(O)ccc32)c2ccccc21`, the outcome was inactive.

The target in another assay is human Adenosine A2a Receptor (AdoRA2a), ADORA2A (gene 135) (UniProt P29274). The experiment in a line: NVS_GPCR_hAdoRA2a: NovaScreen (NVS) G Protein-Coupled Receptor Assay for human Adenosine A2a Receptor (AdoRA2a) (AID 2283256). The method, boiled down:
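Compounds screened in duplicate at 25 uM, with actives followed up in concentration series, for displacement of a radioligand from HEK293-derived receptor protein. Bound counts read by filter scintillation at 1.5 hours, DMSO as baseline.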
As for `C#C[C@]1(O)CC[C@H]2[C@@H]3CCc4cc(O)ccc4[C@H]3CC[C@@]21C`, the AC50 was 6.76 µM (active).

As to `O=C1OCc2ccccc21`, the call was inactive.

Take `O=C(c1ccc(OCCN2CCCCC2)cc1)c1c(-c2ccc(O)cc2)sc2cc(O)ccc12`: the AC50 was 6.13 µM (active).

The term AC50 denotes the concentration at which the activity in the assay is half-maximal.
